Experimental data published in PubChem BioAssay (NCI).
Compounds without any hit were thinned out: in the full panel of roughly 83,000, 20% have a hit.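 Activity criterion: percent growth below 10, measured after cells in 96-well plates were exposed to a single compound concentration for 48 hours.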 Calls of active or inactive are those of the source.

test system: UACC-62 melanoma; assay: NCI-60 one-dose screen, 48 h (100 = growth as untreated, 0 = no growth, -100 = all killed); details: 10 µM unless noted
Protocol: Growth inhibition of the UACC-62 human tumor cell line is measured as a screen for anti-cancer activity. Cells are grown in 96 well plates and exposed to the test compound for 48 hours. Compounds are tested at a single concentration, which is 10^-5 M for most compounds. The reported endpoint is percent growth (GI% or GIPRCNT), where numbers from 0 - 100% represent growth inhibition, and numbers from -100% - 0 represent cell death. For example, a value of 40 represents 60% growth inhibition. A value of 0 means no net growth occurred over the course of the experiment. A value of -40 indicates 40% of cells at the beginning of the experiment died by the end of the experiment. A value of -100 means all cells are dead at the end of the experiment.
NCI-60 Human Tumor Cell Lines Screen was performed using the standard one-dose NCI protocol, which is described in more detail at https://dtp.cancer.gov/discovery_development/nci-60/default.htm.
Compounds with GIPRCNT values below 10 were considered active. Activity score was based on GIPRCNT using the following formula: […]
Score is 0 for GIPRCNT values of 100 or above, 50 for GIPRCNT values of 0, and 100 for GIPRCNT values of -100.

Compound | growth
c1ccc(Nc2ncc3c(n2)-c2cccn2CC3)cc1 | 80.1% (inactive)
CCN(CC)CCNc1ncnc2c1cnn2-c1ccc(Cl)cc1 | -50.5% (active)
COc1cc2c(c(OC)c1OC)C(=O)CC(c1cccc(C(=O)Nc3cccc(Br)c3)c1)O2 (stereo not given) | 58.4% (inactive)
CCCCCCC(C(=O)OCC)(C(=O)OCC)C1CCCCCC1 | 101% (inactive)
OC(c1ccccc1)(c1ccccc1)C(F)(F)F | 102% (inactive)
COc1cc(NC(=O)CSc2nc3ccc(Cl)cc3c(=O)n2-c2ccc(F)cc2)cc(OC)c1OC | 71.3% (inactive)
COC1=C(OC)C(=O)c2ccccc2C1=O | 101% (inactive)
CCCCCCCCCCCCc1ccc([N+](CC)(CC)CC)cc1 | 11.1% (inactive)
Nc1cc(N)c2nc(-c3ccccc3)c(NCCc3ccc(Cl)c(Cl)c3)nc2c1 | -91.7% (active)
C/C(=N\Nc1ccc(Cl)cn1)c1ccccn1 | -28.3% (active)
O=C(N/N=C\c1ccc(-c2ccc(Br)cc2)o1)c1cc2oc(-c3cccc(C(F)(F)F)c3)cc2[nH]1 | 108% (inactive)
C#CCCCCCCC[C@@H]1OC(=O)[C@H]([C@@H](C)CC)NC(=O)[C@H]([C@@H](C)CC)NC(=O)CC(=O)[C@@H]1C | 88.7% (inactive)
CN(CCC#N)c1ccc(/C=C(\C#N)c2cccc(C(F)(F)F)c2)cc1 | 55.3% (inactive)
COc1cc(-c2c3c(cn2CCN2CCCCC2)-c2oncc2CC3)cc(OC)c1OC | 90.4% (inactive)
COc1ccc(-c2nc(SCC(C)C)nc(Nc3ccc([N+](=O)[O-])cc3)c2C#N)cc1 | 99% (inactive)
O=C1/C(=N\c2cc(=O)[nH]n2S(=O)(=O)c2ccccc2)Nc2ccccc21 | 97.6% (inactive)
O=C(Nn1cnc2ccccc21)N1CCCC1 | 105% (inactive)
COC1NC(Cl)=C(C#N)C(C#N)(C#N)C1(C)C (stereo not given) | 98.9% (inactive)
Cc1nc(NC(=O)NC2CCCCC2)sc1C(=O)NN | 90.8% (inactive)
O=C1N/C(=N\c2nnc(-c3ccc(O)cc3)s2)S/C1=C\c1ccccc1O | 97.6% (inactive)

Compound | growth
O=C(O)c1occ(Cl)c1Cl | 112% (inactive)
O=C(OCC1CC2(Cl)C(Cl)=C(Cl)C1(Cl)C2(Cl)Cl)C1C(C(=O)OCC2CC3(Cl)C(Cl)=C(Cl)C2(Cl)C3(Cl)Cl)C2(Cl)C(Cl)=C(Cl)C1(Cl)C2(Cl)Cl (stereo not given) | 107% (inactive)
Cc1cc2c(-c3nc4ccccc4[nH]3)c(O)c(O)cc2c(O)c1-c1c(C)cc2c(-c3nc4ccccc4[nH]3)c(O)c(O)cc2c1O | -16.6% (active)
COc1ccc(C2=NN(C(=O)c3cc(-c4ccc(C)cc4)nc4ccccc34)C(c3cc(-c4ccccc4)nn3-c3ccccc3)C2)cc1 (stereo not given) | 83.5% (inactive)
CCC(CCCN1C(=O)c2ccccc2C1=O)Nc1cc(OC)cc2cccnc12 (stereo not given) | 82.6% (inactive)
COc1ccc2cc(C(C)C(=O)Nc3ccc(S(=O)(=O)Nc4cc(C)on4)cc3)ccc2c1 (stereo not given) | 108% (inactive)
O=c1c(N=Nc2nccs2)c(-c2ccccc2)[nH]n1-c1nc(-c2ccccc2)cs1 | 12.3% (inactive)
COC(=O)c1ccc(C(=Nc2ccc(N(C)C(=O)CN3CCN(C)CC3)cc2)c2c(O)[nH]c3ccc(C(=O)OC)cc23)cc1 | 42.7% (inactive)
O=C(/C=C/c1cccc(O)c1)c1cccc(-n2cc(-c3ccc(Cl)cc3)[nH]c2=O)c1 | 5.09% (active)
[N-]=[N+]=Nc1ncc(-c2ccc(C(F)(F)F)cc2)c(NC2CCCCCC2)n1 | 25.5% [100 µM] (inactive)
Nc1cc(N)c2nc(NCCc3ccc(Cl)c(Cl)c3)cnc2c1 | 33.7% (inactive)
CN1CCN(Cc2ccc(NC(=O)c3ccc(C#Cc4c(N)ncc5ccc(F)cc45)cc3)cc2C(F)(F)F)CC1 | -73.3% (active)
CCOC(=O)C1C(=O)C(=O)N(C(C)C)C1C(=O)OCC (stereo not given) | 96.4% (inactive)
CCN(CCO)CCNc1ccc(C)c2sc3cc(OC)ccc3c(=O)c12 | 98.9% (inactive)
CCCCCCCCCCCCCCCCCCOP(=O)(O)O | 91.5% (inactive)
COc1cc2c(cc1OC)C(Cc1cc(OC)c(OC)cc1[N+](=O)[O-])=NCC2 | 83.7% (inactive)
CCC(C)(CC)c1ccc(O)c(C)c1 | 109% (inactive)
COCC(=O)NNc1[nH]c(-c2ccc(OC)cc2)cc1C#N | 99.4% (inactive)
COc1ccc(CN2C(=O)/C(=C\C(=O)c3ccc(OCCN4CCCC4)cc3)c3ccccc32)cc1 | 88.7% (inactive)
OCCN1CCCN(CCCN2c3ccccc3Sc3ccc(C(F)(F)F)cc32)CC1 | -46.3% (active)
